14 molecules from PubChem BioAssay (Tox21) can be followed below.

Test [1] can be described thus: qHTS assay to identify small molecule antagonists of the retinoid-related orphan receptor gamma (ROR-gamma) signaling pathway - cell viability counter screen (AID 1159520). Also: nearly all actives have a fitted effect of over 50% in size. Also: potency is read from the fitted curve at half-maximal effect. The gist of the method:
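Tet-on ROR gamma CHO cells (1,000/well) were plated 4 hr, given compounds in DMSO for 2 hr at 37 C, then induced with 1 uM final doxycycline for 16 hr. Viability was read as ATP by CellTiter-Glo luminescence after 30 min.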

The nature of test [2]: qHTS assay to identify small molecule agonists of the AP-1 signaling pathway - cell viability counter screen (AID 1159525; calls by dose curve; also: nearly all actives have a fitted effect of over 55% in size; also: potency is read from the fitted curve at half-maximal effect). Summed up: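 Each titration point was normalised to DMSO and tetra n-octyl ammonium bromide controls. The read was Cell Titer Glo luminescence after 30 min at RT, following 5 h compound exposure of ME-180 AP-1-bla cells at 37 °C.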
Test [3] in a line: qHTS assay to identify small molecule agonists of the AP-1 signaling pathway (AID 1159526; calls by dose curve).
Test [4] addresses Retinoic acid receptor RXR-alpha (Homo sapiens) (UniProt P19793). The experiment in a line: qHTS assay to identify small molecule agonists of the RXR signaling pathway (AID 1159527; calls by dose curve; also: nearly all actives have a fitted effect of over 35% in size). The gist of the method: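 Fluorescence ratio readout (460 vs 530 nm) from GeneBLAzer RXR-alpha HEK 293T cells after 16 hr compound treatment; cells seeded 5 hr beforehand in low-serum, charcoal-stripped medium.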

The nature of test [5]: qHTS assay to identify small molecule agonists of the RXR signaling pathway - cell viability counter screen (AID 1159529). Also: nearly all actives have a fitted effect of over 50% in size. Also: potency is read from the fitted curve at half-maximal effect. Summed up: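 Viability read-out for the RXR-alpha agonist qHTS: luminescent CellTiter-Glo signal after 30 min at RT. HEK 293T bla reporter cells, 2% charcoal-stripped FBS, 16 hr compound incubation; tetraoctyl ammonium bromide as cytotoxic control.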
Test [6] in a line: qHTS assay to identify small molecule antagonists of the retinoid acid receptor (RAR) signaling pathway - cell viability counter screen (AID 1159551). Also: nearly all actives have a fitted effect of over 35% in size. Summed up:
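Cytotoxicity counter screen: ATP content quantified by CellTiter-Glo luminescence in C3RL4 cells treated 6 hr at 37 C with compound and retinol (1 uM final). Cells plated at 1,000/well and cultured overnight before dosing.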

A short description of test [7]: qHTS assay to identify small molecule agonists of the peroxisome proliferator-activated receptor delta (PPARd) signaling pathway - cell viability counter screen (AID 743211). Also: potency is read from the fitted curve at half-maximal effect; nearly all actives have a fitted effect of over 55% in size. The gist of the method: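 Following 5 h plating at 37 C and 5% CO2, PPARd UAS-bla HEK293H cells took up test compounds for 17 h. Viability was quantified by luminescence 30 min after CellTiter-Glo addition at room temperature.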

The nature of test [8]: qHTS assay to identify small molecule antagonists of the peroxisome proliferator-activated receptor delta (PPARd) signaling pathway - cell viability counter screen (AID 743213). Also: potency is read from the fitted curve at half-maximal effect; nearly all actives have a fitted effect of over 50% in size. Summed up:
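CellTiter-Glo was added to PPARd-bla HEK293H wells following 17 h compound treatment in the presence of 300 nM L165041. Luminescence was recorded after 30 min at room temperature.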

Test [9] has as its target Peroxisome proliferator-activated receptor delta (Homo sapiens) (UniProt Q03181). The experiment in a line: qHTS assay to identify small molecule antagonists of the peroxisome proliferator-activated receptor delta (PPARd) signaling pathway (AID 743215; active = well fitted inhibition curve with a large enough effect in the signal ratio in the repeat runs, not every such curve was filed as active; the % refers to the signal ratio;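 also: cells stimulated with agonist L165041 at 300 nM final during compound exposure; potency is read from the fitted curve at half-maximal effect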). The gist of the method:
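Agonist L165041 (300 nM final) added with compound to PPARd-bla HEK293H UAS-bla reporter cells; 17 h incubation at 37 C. Read-out: LiveBLAzer FRET substrate, 2 h at room temperature, fluorescence intensity.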

Test [10] is described as follows: qHTS assay to identify small molecule agonists of the farnesoid-X-receptor (FXR) signaling pathway - cell viability counter screen (AID 743218). Also: potency is read from the fitted curve at half-maximal effect; nearly all actives have a fitted effect of over 45% in size. Summed up:
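Viability counter screen in the same wells: CellTiter-Glo luminescence, 30 min room-temperature incubation, measured after the beta-lactamase read. Cells were GeneBLAzer FXR-UAS-bla HEK 293T, compound-treated 16 h at 37C.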

A short description of test [11]: qHTS assay to identify small molecule antagonists of the farnesoid-X-receptor (FXR) signaling pathway - cell viability counter screen (AID 743221; active = well fitted cell-killing curve with a large enough effect in the repeat runs, not every such curve was filed as active; also: nearly all actives have a fitted effect of over 50% in size; also: potency is read from the fitted curve at half-maximal effect). The gist of the method: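 Compound effects on cell number were measured as CellTiter-Glo luminescence in HEK 293T cells expressing FXR-UAS-bla, after 16 h at 37 C with 50 uM CDCA (final).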
The target of test [12] is Vitamin D3 receptor (Homo sapiens) (UniProt P11473). The experiment in a line: qHTS assay to identify small molecule agonists of the vitamin D receptor (VDR) signaling pathway (AID 743222; calls by dose curve). The gist of the method:
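Agonist mode, beta-lactamase reporter: fluorescence from LiveBLAzer B/G FRET substrate (2 h, room temperature) read after 16 h compound treatment at 37 C of VDR-bla cells, which were pre-incubated 4 h after seeding.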

Test [13] in a line: qHTS assay to identify small molecule agonists of the vitamin D receptor (VDR) signaling pathway - cell viability counter screen (AID 743224). Summed up:
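Counter screen run in the same wells as the VDR-bla reporter assay: CellTiter-Glo luminescence, 30 min at room temperature, after 16 h compound treatment at 37C of cells pre-plated for 4 h.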

Test [14] in a line: qHTS assay to identify small molecule antagonists of the vitamin D receptor (VDR) signaling pathway - cell viability counter screen (AID 743225). Summed up: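 In this counter screen, VDR-bla HEK 293T cells receive test compound plus 3 nM final calcitriol for 16 h at 37C. Room-temperature steps of 2 h with the beta-lactamase substrate, then 30 min with CellTiter-Glo, precede the luminescence read.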

Test [15] has as its target Nuclear receptor ROR-gamma (Homo sapiens) (UniProt P51449). Kind of test: qHTS assay to identify small molecule antagonists of the retinoid-related orphan receptor gamma (ROR-gamma) signaling pathway (AID 1159521; also: nearly all actives have a fitted effect of over 50% in size; also: potency is read from the fitted curve at half-maximal effect). The gist of the method:
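Screening format: cell-based luciferase reporter in CHO cells with doxycycline-inducible RORγ. Compound pre-exposure lasts 2 h, doxycycline is 1 uM final, induction runs 16 h at 37 C, and ONE-Glo luminescence is read.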

A short description of test [16]: qHTS assay to identify small molecule antagonists of the retinoic acid receptor (RAR) signaling pathway (AID 1159552; also: nearly all actives have a fitted effect of over 50% in size; also: potency is read from the fitted curve at half-maximal effect). The gist of the method:
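Using a RARE-driven luciferase construct in C3RL4 cells, retinol at 1 uM final provided the agonist stimulus while compounds were co-applied. After 6 hours at 37 C, luminescence was recorded to flag inhibitors of retinol signaling.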

Test [17] deals with Peroxisome proliferator-activated receptor delta (Homo sapiens) (UniProt Q03181). The experiment in a line: qHTS assay to identify small molecule agonists of the peroxisome proliferator-activated receptor delta (PPARd) signaling pathway (AID 743212; calls by dose curve). The gist of the method: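 Cells expressing a UAS-driven beta-lactamase reporter (PPARd-bla HEK293H) were given test compounds after a 5 h settle and kept at 37 C. Reporter activity was then measured as FRET fluorescence using LiveBLAzer B/G substrate.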

Records with an inconclusive call do not appear. Values without a mark were called inactive. Calls of active or inactive are those of the source. Unless noted, calls follow the shape of the dose curve; as a rule, active = well fitted curve in the direction sought with a large enough effect in the repeat runs; inconclusive = weak or mixed curves; inactive = no such curve, though single readings can be large; an effect the other way counts as inactive or inconclusive.

Chain of Retinoic acid receptor RXR-alpha (Homo sapiens) (P19793 whole entry, looked up): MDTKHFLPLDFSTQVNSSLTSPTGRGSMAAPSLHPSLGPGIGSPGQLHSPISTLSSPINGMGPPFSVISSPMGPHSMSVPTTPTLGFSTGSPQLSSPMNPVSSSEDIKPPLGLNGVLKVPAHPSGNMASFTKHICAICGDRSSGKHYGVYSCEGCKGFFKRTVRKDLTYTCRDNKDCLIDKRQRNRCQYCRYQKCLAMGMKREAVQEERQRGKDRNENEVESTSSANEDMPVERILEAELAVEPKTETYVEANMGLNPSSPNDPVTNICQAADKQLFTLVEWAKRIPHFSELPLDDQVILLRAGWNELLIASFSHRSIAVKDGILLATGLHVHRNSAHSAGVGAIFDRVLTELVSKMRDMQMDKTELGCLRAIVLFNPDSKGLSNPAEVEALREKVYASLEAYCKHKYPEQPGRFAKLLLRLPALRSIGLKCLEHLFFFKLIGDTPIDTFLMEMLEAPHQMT
Chain of Vitamin D3 receptor (Homo sapiens) (P11473 whole entry, looked up): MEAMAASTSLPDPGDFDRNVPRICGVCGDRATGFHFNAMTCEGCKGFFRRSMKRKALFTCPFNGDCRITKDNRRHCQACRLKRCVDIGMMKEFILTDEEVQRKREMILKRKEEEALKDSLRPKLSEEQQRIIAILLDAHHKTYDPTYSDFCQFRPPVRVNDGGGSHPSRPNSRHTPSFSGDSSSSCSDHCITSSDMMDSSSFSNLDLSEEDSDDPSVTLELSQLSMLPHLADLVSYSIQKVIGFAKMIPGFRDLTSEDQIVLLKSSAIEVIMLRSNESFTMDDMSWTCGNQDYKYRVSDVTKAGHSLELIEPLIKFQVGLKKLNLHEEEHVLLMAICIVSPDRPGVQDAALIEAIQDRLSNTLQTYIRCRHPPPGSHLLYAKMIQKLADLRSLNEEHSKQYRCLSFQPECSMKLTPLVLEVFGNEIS
Chain of Peroxisome proliferator-activated receptor delta (Homo sapiens) (Q03181 whole entry, looked up): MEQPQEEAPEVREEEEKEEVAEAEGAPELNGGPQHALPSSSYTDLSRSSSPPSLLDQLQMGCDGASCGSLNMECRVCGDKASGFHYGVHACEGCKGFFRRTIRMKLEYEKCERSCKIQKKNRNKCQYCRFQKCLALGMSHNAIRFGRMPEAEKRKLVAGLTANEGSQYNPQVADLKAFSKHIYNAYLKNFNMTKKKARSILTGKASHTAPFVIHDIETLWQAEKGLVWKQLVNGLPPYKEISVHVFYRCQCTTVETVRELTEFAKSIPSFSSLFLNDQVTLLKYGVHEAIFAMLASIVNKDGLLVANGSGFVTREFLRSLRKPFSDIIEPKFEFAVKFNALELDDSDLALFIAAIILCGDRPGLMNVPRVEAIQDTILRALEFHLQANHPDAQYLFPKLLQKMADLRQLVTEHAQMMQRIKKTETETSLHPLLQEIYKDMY

For `[Cl][Sc]([Cl])[Cl]`, the Potency entry in [1], in test [2], in test [3], in test [4], in test [5] and in test [6] was “inactive” throughout.

With `CN1CCN(c2ccccc2/C=C2\SCCN(c3ccc(Cl)c(Cl)c3)C2=O)CC1`, the Potency was 24.5 µM (active) in test [7]; 24.5 µM (active) in test [8]; 21.9 µM (active) in test [9]; 43.6 µM (active) in test [10]; 54.9 µM (active) in [11]; 38.9 µM (active) in test [13]. Besides, the Potency in test [14] is 43.6 µM (active); in test [1], 68.6 µM (active); in [15], 7.7 µM (active); in test [5], 24.5 µM (active); in test [16], 48.6 µM (active). Also, the outcome in [12] was inactive.

As to `C/C(=N\[Si](C)(C)C)O[Si](C)(C)C`, the Potency entry in test [1], in test [2], in [3], in [4], in test [5] and in [6] was “inactive” throughout.

For the molecule `CCN(CCC#N)c1ccc(N=Nc2ccc([N+](=O)[O-])cc2)cc1`, the Potency entry in test [1], in test [2], in test [3], in [4], in test [5] and in [16] was “inactive” in each case.

Turning to `CSc1nnc(C(C)(C)C)c(=O)[nH]1`, the Potency result in [1], in test [2], in test [3], in [4], in test [5] and in test [6] was “inactive” throughout.

On to `Nc1cccnc1N`, for which the Potency entry in [1], in test [15], in test [3], in test [4], in test [5] and in [6] was “inactive” each time. Further, the Potency entry in [16] is “inactive”.

Regarding `Cn1c(=O)[nH]c2ncn(C)c2c1=O`, the Potency entry in test [1], in test [2], in test [3], in test [4], in test [5] and in [6] was “inactive” throughout. In addition, in test [16], the Potency entry is “inactive”.

Turning to `CCCC(C)C=O` (stereo not given), the Potency entry in test [1], in [15], in test [3], in test [4], in [5] and in [6] was “inactive” throughout.

On to `Nc1ccc(Oc2cccc(Oc3ccc(N)cc3)c2)cc1`, for which the Potency result in [1], in [2], in test [3], in [5] and in test [6] was “inactive” each time. Also, the Potency in test [16] is 24.3 µM (active).

On to `CC(=O)CC(N)=O`, for which the Potency result in test [1], in [15], in test [3], in [4], in test [5] and in test [6] was “inactive” throughout. Also, in test [16], the Potency entry was “inactive”.

Turning to `C=C1C(CCl)(CCl)C2(Cl)C(Cl)C(Cl)C1(Cl)C2(Cl)Cl` (stereo not given), the Potency in test [7] was 34.3 µM (active); in [10] it was 48.4 µM (active); in [13], 21.6 µM (active); in test [14], 48.4 µM (active); in [1], 60.4 µM (active); in test [15], 48 µM (active). Further, the Potency was 43.1 µM (active) in [2] and 24.3 µM (active) in [5]. Further, the Potency entry in [6] is “inactive”.

`Cc1c(Cl)c(=O)oc2cc(O)ccc12`: the Potency result in test [1], in test [15], in [5] and in test [6] was “inactive” in each case.

As for `C=COCCCC`, the Potency result in test [1], in test [15], in test [3], in [5], in test [6] and in test [16] was “inactive” in each case.

Consider `O=C1OC(O)C(C(Cl)Cl)=C1Cl` (stereo not given), for which the outcome in test [17] and in test [12] was inactive. Further, the Potency result in test [11], in [2] and in [6] was “inactive” in each case. Also, the values for the Potency in test [1] and in test [15] were 7.07 µM (active) and 14.1 µM (active), respectively.
